G9a inh: qHTS Assay for Inhibitors of Histone Lysine Methyltransferase G9a. AID 504332, 2011. Histone-lysine N-methyltransferase EHMT2 (Homo sapiens), Q96KQ7. 350,000 compounds, 8.8% hits. G9a H3K9 monomethylation, AlphaScreen, 2 h. Potency, µM (highest dose often 102 µM), without a hit: top-dose activity, negative = inhibition, usual class: inhibitors; note: potency is the fitted concentration of half-maximal effect; % is set by controls: 0 for no effect and ±100 for the full control effect; nearly all actives have a fitted effect of over 75% in size
Target sequence (Q96KQ7 913-1193 limits assumed): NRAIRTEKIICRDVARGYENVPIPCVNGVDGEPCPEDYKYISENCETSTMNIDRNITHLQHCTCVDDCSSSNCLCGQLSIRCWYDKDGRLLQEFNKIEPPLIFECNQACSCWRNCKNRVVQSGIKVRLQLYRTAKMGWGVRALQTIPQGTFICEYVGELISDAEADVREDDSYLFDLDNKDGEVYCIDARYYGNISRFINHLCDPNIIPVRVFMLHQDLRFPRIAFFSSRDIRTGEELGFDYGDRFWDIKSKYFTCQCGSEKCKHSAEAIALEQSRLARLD
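G9a (20 nM) was preincubated 15 min with compound, then reacted 2 h at room temperature with 500 nM biotin-H3K9 peptide and 20 µM SAM. Monomethyl-H3K9 detected by AlphaScreen using anti-H3K9me1 antibody.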
BAZ2B inh: qHTS Assay for Inhibitors of BAZ2B | AlphaScreen BAZ2B-H3K14Ac peptide displacement | 360,000 compounds, 4.4% hits | Potency, µM (top dose mostly 114 µM), for inactives: top-dose activity change, negative = inhibition, actives largely listed as inhibitors | Bromodomain adjacent to zinc finger domain protein 2B (Homo sapiens), Q9UIF8; note: potency is the fitted concentration of half-maximal effect; % is set by controls: 0 for no effect and ±100 for the full control effect; nearly all actives have a fitted effect of over 60% in size
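AlphaScreen displacement: compounds (up to 110uM) incubated 30 min at room temperature with a preformed 50 nM BAZ2B/50 nM biotinylated H3K14Ac peptide complex in PBS pH 7.4 with Tween-20. Donor and acceptor beads at 10 ug/mL final added, 20 min light-protected before reading.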
PI5P4Ka inh: qHTS for Inhibitors of phosphatidylinositol 5-phosphate 4-kinase (PI5P4K); PI5P4Kalpha enzyme, ADP-Glo luminescence, 60 min; hits give low values; max response, %; 330,000 compounds, 1.2% hits; AID 652105, 2013; active = max response of -50% or lower; inconclusive = between -30% and -50%; inactive = -30% or higher; note: value at the top dose of about 77 µM; % is set by controls: 0 for no effect and ±100 for the full control effect
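ADP-Glo luminescence end-point read after a 60 min room-temperature kinase reaction of PI5P4Kalpha plus substrate, initiated with ATP at 5 microM final. Buffer: 0.038 M HEPES pH 7.4, EGTA, 0.1% CHAPS, 5% DMSO.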
HP1b binding inh: HTS for Inhibitors of HP1-beta Chromodomain Interactions with Methylated Histone Tails; Chromobox protein homolog 1 (Homo sapiens), P83916; AlphaScreen HP1-beta / biotin-H3K9me3 peptide binding; Potency, µM (highest dose often 114 µM), inactives show at the top dose activity change, negative = inhibition, usual class: inhibitors; 390,000 compounds, 0.56% hits; AID 540317, 2011; note: potency is the fitted concentration of half-maximal effect; nearly all actives have a fitted effect of over 70% in size
Target sequence (P83916 whole entry, looked up): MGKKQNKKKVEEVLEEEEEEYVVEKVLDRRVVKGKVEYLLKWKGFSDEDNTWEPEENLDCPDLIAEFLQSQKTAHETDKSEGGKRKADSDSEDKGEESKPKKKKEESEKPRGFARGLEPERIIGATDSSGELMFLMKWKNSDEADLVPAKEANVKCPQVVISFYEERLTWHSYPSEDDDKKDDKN
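Compound inhibition of the preformed complex between 50 nM HP1-beta and 50 nM biotinylated H3K9me3 peptide was read by AlphaScreen. Buffer was PBS pH 7.4 with 0.01% Tween-20. Incubations ran 30 min at room temperature, with 10 ug/mL donor/acceptor beads.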
JMJD2A Tudor: qHTS Assay for Inhibitors of JMJD2A-Tudor Domain | AlphaScreen JMJD2A-Tudor / H3K4me3 peptide binding | 390,000 compounds, 4.4% hits | Potency, µM (top dose mostly 114 µM), without a hit: at the top dose activity change, negative = inhibition, usual class: inhibitors | Lysine-specific demethylase 4A (Homo sapiens), O75164; note: potency is the fitted concentration of half-maximal effect; % is set by controls: 0 for no effect and ±100 for the full control effect; nearly all actives have a fitted effect of over 50% in size
PLK1 PBD inh: qHTS for Inhibitors of PLK1-PDB (polo-like kinase 1 - polo-box domain): Primary Screen | Plk1 PBD binding of FITC phosphopeptide, fluorescence polarization | AID 720504, 2013 | Potency, µM, for the others: max response, negative = inhibition, most hits filed as inhibitors | 360,000 compounds, 2.8% hits; note: potency is the fitted concentration of half-maximal effect; series mostly up to about 57 µM; % is set by controls: 0 for no effect and ±100 for the full control effect; nearly all actives have a fitted effect of over 65% in size
TbPYK confirm: qHTS of Trypanosoma Brucei Inhibitors: Confirmatory Assay for Cherry-picked Compounds; shares compounds with PLK1 PBD inh; recombinant TbPYK, Kinase-Glo ATP luminescence; Potency, µM (highest dose often 76.9 µM), for the others: top-dose activity change, negative = inhibition, usual class: inhibitors; 890 compounds, 67% hits; AID 720569, 2013; note: potency is the fitted concentration of half-maximal effect; % is set by controls: 0 for no effect and ±100 for the full control effect; nearly all actives have a fitted effect of over 70% in size
TbPYK orthogonal: qHTS of Trypanosoma Brucei Inhibitors: Orthogonal Assay for Cherry-picked Compounds. shares compounds with PLK1 PBD inh. recombinant TbPYK, ADP-Glo luminescence, 60 min. Potency, µM (doses to about 76.9 µM), without a hit: at the highest dose activity change, negative = inhibition, usual class: inhibitors. 890 compounds, 62% hits. AID 720584, 2013; note: potency is the fitted concentration of half-maximal effect; % is set by controls: 0 for no effect and ±100 for the full control effect; nearly all actives have a fitted effect of over 75% in size
The depositor's hits bear a star; ! = not confirmed by another sample; [ ] = dose if it differs, or a comment. An excerpt weighted towards active compounds, which were near 12% of everything screened. Unless noted, calls come from the whole dose curve; as a rule, active = well fitted curve in the direction sought with a large enough effect; inconclusive = small, poorly fitted or top-dose-only effect, or another doubt; inactive = no such curve, though single readings can be large; an effect the other way counts as inactive or inconclusive.

For COc1ccc(-c2nc3cnccn3c2Nc2ccc(C)cc2)cc1 the results were G9a inh 3%[59 µM], BAZ2B inh inconclusive, PI5P4Ka inh 8, HP1b binding inh 32%, JMJD2A Tudor -26% and PLK1 PBD inh 1%.
Screening CN(C)CCCN(C(=O)c1ccc(S(=O)(=O)N2CCOCC2)cc1)c1nc2cc3c(cc2s1)OCO3 returned BAZ2B inh -14%, PI5P4Ka inh -1, HP1b binding inh 39%, JMJD2A Tudor -12% and PLK1 PBD inh 5%.
CCOc1ccc(/C=C(\C(=O)O)c2ccc(S(=O)(=O)N3CCCCC3)s2)cc1OC was read as PI5P4Ka inh -15, HP1b binding inh 7%, JMJD2A Tudor -12% and PLK1 PBD inh -12%.
CCN1/C(=C/C(C)=C/c2sc3ccccc3[n+]2CC)Sc2ccccc21 was read as G9a inh 18µM*, BAZ2B inh 22µM*, PI5P4Ka inh -50*!, HP1b binding inh inconclusive, JMJD2A Tudor 18µM*, PLK1 PBD inh 14%, TbPYK confirm inconclusive and TbPYK orthogonal -10%.
`COc1ccc(C2=CC(=O)C[C@H](c3ccc(OC)c(OC)c3)C2)cn1` gave G9a inh 9%[0.501 µM], BAZ2B inh 1%, PI5P4Ka inh 2, HP1b binding inh 11%, JMJD2A Tudor -17%, PLK1 PBD inh 0%, TbPYK confirm 9% and TbPYK orthogonal -1%.
Screening O=C1CSC(=S)N1N=Cc1c(O)ccc2ccccc12 returned PI5P4Ka inh -73*, HP1b binding inh inconclusive, JMJD2A Tudor 50µM*, PLK1 PBD inh -10%, TbPYK confirm inconclusive and TbPYK orthogonal 16µM*.
For CC(C)(C)OC(=O)N1CCC(NC(=O)c2nc[nH]c2C(=O)N2CCN(C(=O)OC(C)(C)C)CC2)CC1 the results were G9a inh -5%[2.33 µM], BAZ2B inh 0%, PI5P4Ka inh -11, HP1b binding inh 16%, JMJD2A Tudor -29% and PLK1 PBD inh 1%.
`COc1ccc(CNC(=S)Nc2cc(C)ccc2C)cc1` gave G9a inh inconclusive, BAZ2B inh -9%, PI5P4Ka inh -8, HP1b binding inh -22%, JMJD2A Tudor -17% and PLK1 PBD inh inconclusive.
For COc1cc(/C=C/c2sc3ccccc3[n+]2CCCS(=O)(=O)[O-])ccc1O the results were G9a inh 11µM*, BAZ2B inh 45µM*, PI5P4Ka inh -26, HP1b binding inh 32µM*, JMJD2A Tudor -33%, PLK1 PBD inh 37%, TbPYK confirm 16µM* and TbPYK orthogonal 3%.
O=C(O)CCCn1c(=S)[nH]c2c(sc3ccc([N+](=O)[O-])cc32)c1=O was read as G9a inh 8.9µM*, BAZ2B inh inconclusive, PI5P4Ka inh -9, HP1b binding inh 32%, JMJD2A Tudor 18µM*, PLK1 PBD inh -15%, TbPYK confirm 7.9µM* and TbPYK orthogonal 4.5µM*.
For COCCn1c(=S)[nH]c2sc3c(c2c1=O)CCCC3 the results were G9a inh 7.9µM*, BAZ2B inh 0%, PI5P4Ka inh -21, HP1b binding inh 31%, JMJD2A Tudor -14%, PLK1 PBD inh -14%, TbPYK confirm 10µM* and TbPYK orthogonal 10µM*.
For COc1ccc(/C=C2\SC(c3ccc(C)cc3)=NC2=O)cc1OC the results were G9a inh 2.2µM*, BAZ2B inh -19%, HP1b binding inh 20µM*, JMJD2A Tudor 28µM*, PLK1 PBD inh -20%, TbPYK confirm 35µM* and TbPYK orthogonal 10µM*.
CCc1nn(C(C)C(=O)N2CCN(c3cccc(C(F)(F)F)c3)CC2)c(=O)c2cc3occc3n12 (configuration not stated) was read as G9a inh -30%[59 µM], BAZ2B inh inconclusive, HP1b binding inh 9% and JMJD2A Tudor inconclusive.
Screening COc1ccc(OC)c(S(=O)(=O)NCCc2sc(C)nc2C)c1 returned G9a inh 11%[59 µM], BAZ2B inh 3%, HP1b binding inh 11%[57 µM] and JMJD2A Tudor -10%.
COC(=O)c1cc2oc3ccccc3c2n1Cc1cc(C)ccc1C was read as G9a inh -6%[59 µM], BAZ2B inh 1%, HP1b binding inh 35% and JMJD2A Tudor -13%.
Screening COc1ccc(/C=C2/SC(c3ccc(C)cc3)=NC2=O)cc1OC returned G9a inh 2.8µM*, BAZ2B inh -32%, PI5P4Ka inh -19, HP1b binding inh inconclusive, JMJD2A Tudor 50µM*, PLK1 PBD inh -13%, TbPYK confirm inconclusive and TbPYK orthogonal 16µM*.
Screening COc1cc(/C=N/N=C2/NC(=O)C(CC(=O)O)S2)ccc1OCc1ccc(Cl)cc1 (configuration not stated) returned G9a inh 6%, BAZ2B inh inconclusive, PI5P4Ka inh -9, HP1b binding inh 30%, JMJD2A Tudor -34%, PLK1 PBD inh -23%, TbPYK confirm 16µM* and TbPYK orthogonal 35µM*.
`COc1cccc(/C=N/N2C(=O)CSC2=S)c1O` gave G9a inh 8.9µM*, BAZ2B inh 3.2µM*, PI5P4Ka inh -55*, HP1b binding inh inconclusive, JMJD2A Tudor 10µM*, PLK1 PBD inh inconclusive, TbPYK confirm inconclusive and TbPYK orthogonal inconclusive.
Screening O=C(NNC(=O)c1ccccc1F)c1ccc2nc[nH]c2c1 returned G9a inh 15%, BAZ2B inh inconclusive, PI5P4Ka inh -7, HP1b binding inh 33%, JMJD2A Tudor -14% and PLK1 PBD inh 5%.

Assay outcomes deposited in PubChem BioAssay by National Center for Advancing Translational Sciences (NCATS).
